# Screening data from PubChem BioAssay.
# Only some compounds are listed: those with a hit (about 3.8% of all), similar ones and a draw of the others.
# GDH-TPI counter: counter-screen for M. tuberculosis FBA inhibitors: GDH-TPI coupled enzymes; AID 588335; 1.2% of 360,000 active; inhibition, % at 4.8 µM; GDH-TPI coupled enzyme counterscreen, NADH absorbance; in the data active = inhibition above about 30%;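 note: 0% = DMSO wells and 100% = wells lacking the enzyme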
# Y pestis TopoI: inhibitors of Yersinia pestis topoisomerase I | activity, % at 10 µM | 0.064% of 360,000 active | Y. pestis Topo-I cleavage product accumulation, plate reader | AID 504884; in the data active = activity above about 50%, passing the limit was not always enough
# PrPC surface inh: cell surface PrPC inhibition, primary TR-FRET screen. P04156. TR-FRET read-out. inhibition, % at 13.8 µM. 0.43% of 370,000 active; in the data active = inhibition above about 24%; note: 0% = median of the test wells and 100% = reference compound wells
# Mtb hypoxia inh: Mtb hypoxia fluorescent reporter inhibition; M. tuberculosis hypoxia-regulated fluorescent reporter, fluorescence; fluorescence inhibition, % (concentration not given with the values); 0.1% of 300,000 active; AID 1159583; in the data active = fluorescence inhibition mostly above about 23%, no sharp cut-off; inactive = mostly below about 17%
# FBA Mtb inh: inhibits M. tuberculosis FBA enzyme; P9WQA3; purified M. tuberculosis FBA, fluorescence read-out; inhibition, % at 1 µM; 2.3% of 360,000 active; AID 588726; in the data active = inhibition above about 27%;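 note: 0% = vehicle and 100% = reference inhibitor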
# Target sequence (P9WQA3 whole entry, looked up): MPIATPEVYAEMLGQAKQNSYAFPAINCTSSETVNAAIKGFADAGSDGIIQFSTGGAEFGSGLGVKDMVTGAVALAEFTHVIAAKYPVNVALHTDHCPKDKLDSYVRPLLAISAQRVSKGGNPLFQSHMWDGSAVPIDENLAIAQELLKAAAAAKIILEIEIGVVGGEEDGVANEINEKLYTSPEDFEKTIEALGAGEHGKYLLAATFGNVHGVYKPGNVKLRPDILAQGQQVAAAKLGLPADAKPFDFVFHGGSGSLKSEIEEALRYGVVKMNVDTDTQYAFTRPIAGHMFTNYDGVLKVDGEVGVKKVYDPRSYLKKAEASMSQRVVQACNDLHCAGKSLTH
# PrP 5UTR inh: inhibition of PrP 5' UTR reporter expression | cell-based PrP 5' UTR mRNA reporter, plate reader | AID 488862 | 0.35% of 340,000 active | inhibition, % (no concentration beside the values); in the data active = inhibition above about 52%; note: 0 = median of the neutral control wells
# The depositor's hits bear a star; · = no result given; + = active, no number.
SMILES,GDH-TPI counter,Y pestis TopoI,PrPC surface inh,Mtb hypoxia inh,FBA Mtb inh,PrP 5UTR inh
O=C(OCC#CCSc1nnc(-c2cccc3ccccc23)o1)c1ccccc1F,·,·,6,·,·,·
Cc1c(Cc2ccccc2)c(=O)oc2cc(O)ccc12,27,12,3,9,+,-19
CC(=NNC(=O)CNc1cccc(Cl)c1C)c1cccs1,·,·,·,-4,·,·
Cc1c(C(=O)Nc2ccc(S(=O)(=O)N3CCOCC3)cc2)cccc1[N+](=O)[O-],6,13,-5,6,+,-19
Clc1ccccc1NN=Cc1ccccn1,47*,-2,4,·,-1,·
C#CCOCCOCCOCCNc1nc(N2CCN(C(=O)C(C(C)C)n3cc(CCO)nn3)CC2)nc(N2CCN(C(=O)C(C(C)CC)n3cc(CCCN=C(N)N)nn3)CC2)n1 (stereo unspecified),·,·,·,-2,·,·
CC1(C)CCCC2(C)C1CCC1(C)OC(=O)CCC12 (stereo unspecified),3,11,-1,·,-1,·
CC(C)(/C=N/O)/[N+]([O-])=C/c1ccco1,-2,-5,4,·,7,-12
Cc1cc(C)c2c(N)c(C(=O)c3cccc(Cl)c3)sc2n1,13,-8,-22,14,2,7
O=C(OCC(=O)N1CCN(c2ccccc2)CC1)c1ccccc1OC(F)F,-6,8,4,6,0,-12
O=c1/c(=C/c2ccco2)sc2n1CN(c1cccc(Br)c1)CN=2,38*,9,-11,·,-9,-20
O=C1NC(Cc2ccccc2)C(c2ccco2)O1 (stereo unspecified),·,·,·,3,·,·
Cc1cc(OCC(=O)NC(Cc2ccc(Cl)cc2)C(=O)O)c2c(C)cc(=O)oc2c1 (stereo unspecified),6,7,-1,·,74*,-22
O=C(O)c1ccc(/C=C/c2nc3ccccc3c(=O)n2-c2ccc(Br)cc2)cc1,39*,1,3,-1,-4,-21
N#Cc1c(Nc2ccccc2)c(/C=N/N=C/c2ccccc2)c[nH]c1=O,23,1,1,·,1,-113
CCOC(=O)C(N=Nc1c(C)n(C)n(-c2ccccc2)c1=O)=C(O)c1ccccc1,·,·,·,10,·,·
O=C(CN1C(=O)S/C(=C\c2ccc(F)cc2)C1=O)NC1C=CS(=O)(=O)C1 (stereo unspecified),33*,4,-4,8,1,-11
C=CCn1c(-c2cccc(OC)c2)nc2nc3ccccc3nc21,54*,14,-39,1,3,-7
O=C(NNC(=O)c1cccs1)c1ccc(Cl)c(S(=O)(=O)N2CCCC2)c1,27,-15,13,6,2,-9
COCc1cc(=O)n2[nH]c(C)nc2n1,1,9,0,5,1,-20
O=S(=O)(O)CCS,9,3,-2,5,-1,-14
N#C/C(=C\c1ccc[nH]1)C(=O)NC1CC1,32*,7,-1,1,-4,-5
Cc1cccc(-n2ncc3c(N4CCC5(CC4)OCCO5)ncnc32)c1,-3,5,-6,11,2,-103
CC=CC(=O)Nc1cccc(C2=NOC3(C2)CC(C(N)=O)N(C(=O)c2cc([N+](=O)[O-])cc([N+](=O)[O-])c2)C3)c1 (stereo unspecified),·,·,·,40*,·,·
COc1cc(C)c(/C=C/C(C)=C/C=C/C(C)=C/C(=O)O)c(C)c1C,61*,11,1,·,-1,-14
SMILES,GDH-TPI counter,Y pestis TopoI,PrPC surface inh,Mtb hypoxia inh,FBA Mtb inh,PrP 5UTR inh
CCC(C)C(C)=NNC(=O)CNS(=O)(=O)c1ccc([N+](=O)[O-])cc1 (stereo unspecified),·,·,·,-5,·,·
COc1ccc(Br)c(C(=O)Nc2nc3ccccc3[nH]2)c1,8,2,13,-2,2,-57
O=C(NCc1ccco1)c1cc(-c2ccccc2)nc2ccccc12,8,7,-4,·,0,-14
COc1ccc(N(C)C(=O)c2cc3c(s2)-c2c(C)cccc2OC3)c(OC)c1,31*,6,-3,13,6,·
COc1cc(/C=N/NC(=O)C(=O)NCC2CCCO2)ccc1O (stereo unspecified),38*,-3,5,·,-2,2
CC(=CC(=O)OCCCCCCCCC(=O)O)CC1OCC(CC2OC2C(C)C(C)O)C(O)C1O (stereo unspecified),·,·,·,7,·,·
CCN1CCN(c2oc(/C=C/c3ccccc3)nc2C#N)CC1,48*,-9,-14,9,192*,-11
O=C(O)c1ccc(N/N=C/c2c(F)cccc2Cl)cc1,38*,4,-4,·,-1,15
CCC[N+](CC#CCO)(CC#Cc1ccccc1)CCC,3,-4,2,12,146*,-29
CCc1ccc2oc(-c3ccc(OC)cc3)cc(=Nc3c(C)n(C)n(-c4ccccc4)c3=O)c2c1,20,-7,-7,25,+,-89
CCOC(=O)/C(=N\Nc1ccc(Br)cc1)N1CC(C)OC(C)C1 (stereo unspecified),37*,-8,·,·,-4,3
COc1ccccc1N1CCN(C(=O)CSc2ncccc2-c2nc3ccccc3[nH]2)CC1,6,1,4,-10,27*,6
O=C(CSCC(=O)Nc1cccc2ccccc12)Nc1cccc2ccccc12,-8,2,2,1,6,-18
CCc1cc2c(=O)c(-c3nc4ccccc4n3C)c(C)oc2c(CN2CCN(CCO)CC2)c1O,35*,5,-3,1,12,-42
NC(=NOC(=O)C=Cc1ccccc1)c1ccc(Br)cc1,·,·,·,11,·,·
CN(C)c1ccc(/C=N/N2C(=S)SC(C)(C)C2N(O)C(=O)Nc2ccc([N+](=O)[O-])cc2)cc1 (stereo unspecified),51*,32,-4,·,0,-18
O=C(Nc1ccc(S(=O)(=O)N2CCOCC2)cc1)c1ccc([N+](=O)[O-])s1,6,-4,2,38*,1,-29
Cc1cccc2c(N=NC(=O)C(C)n3cnc4ccccc4c3=O)c(O)[nH]c12 (stereo unspecified),35*,-2,5,-9,-3,-15
COc1ccc(/C=C2\CCn3c2nc2cc(C(=O)O)ccc2c3=O)cc1O,51*,1,-37,3,-4,-18
CCOCCCn1c(=N)c(C(=O)NCCN2CCOCC2)cc2c(=O)n3cccc(C)c3nc21,-1,-3,-38,3,185*,-26
Cc1ccc(S(=O)(=O)C(C#N)c2nc3ccccc3nc2N2CCCC2)cc1 (stereo unspecified),11,8,-14,·,128*,-23
CC(=O)Cc1nsc(NC(=O)c2oc(-c3ccccc3Cl)cc2C)n1,56*,4,-3,1,5,-7
COc1ccccc1C=NN=C(N)c1ccccn1,·,·,·,8,·,·
